Structures are written as SMILES. Calls of active or inactive are those of the source. How the source made its calls: active means hit-call score of the fitted dose curve at least 0.9, where 1 is the maximum; inactive means score below 0.9.

Read-out in this test: CYP4A11 (gene 1579)
Briefly: LTEA_HepaRG_CYP4A11: Life Technologies and Expression Analysis (LTEA) Assay for CYP4A11 using HepaRG (AID 2283486). The settings on record: mRNA level, 48 h; actives raise or lower the signal. The gist of the method:
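Differentiated HepaRG cells, 48 h after plating, exposed in duplicate for 48 h to 8 half-log concentrations up to 100 uM in 0.5% DMSO in serum-free induction medium. CYP4A11 mRNA measured by TaqMan qRT-PCR, normalized to ACTB, GAPDH and POLR2A.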
`CC(C)(O)c1coc(S(=O)(=O)NC(=O)Nc2c3c(cc4c2CCC4)CCC3)c1`: the molecule was called inactive.

Regarding `Cn1cnc([N+](=O)[O-])c1Sc1ncnc2nc[nH]c12`, the AC50 (in general, the concentration at which the activity in the assay is half-maximal) is 0.324 µM (active).

Turning to `CC[C@H](C)C(=O)O[C@H]1C[C@@H](C)C=C2C=C[C@H](C)[C@H](CC[C@@H]3C[C@@H](O)CC(=O)O3)[C@H]21`, the outcome was inactive.

Consider `CCOCCOCCOCCO`, for which the call was inactive.

With `O=C(CCCCCCCCc1cccnc1)N1CCC(C=C(c2ccccc2)c2ccccc2)CC1`, the AC50 was 12.6 µM (active).

With `CCOC(=O)CC(CC(=O)OCC)(OC(C)=O)C(=O)OCC`, the molecule was classed as inactive.

On to `Cc1ccc(C)c(O)c1`, for which the result was inactive.

Consider `CCCCC(CC)COC(=O)CCCCCCCCC(=O)OCC(CC)CCCC` (configuration not stated), for which the call was inactive.

With `O=C(O)c1cc(N=Nc2ccc(S(=O)(=O)Nc3ccccn3)cc2)ccc1O`, the molecule was called inactive.

With `CCN(C(=O)c1cc(C)cc(OC[C@H](C)Nc2ccncc2)c1)C(C)C`, the AC50 was 33.8 µM (active).

For the molecule `CC(=O)OC[C@H]1O[C@@](COC(C)=O)(O[C@H]2O[C@H](COC(C)=O)[C@@H](OC(C)=O)[C@H](OC(C)=O)[C@H]2OC(C)=O)[C@@H](OC(C)=O)[C@@H]1OC(C)=O`, the call was inactive.

As for `CCCCCCc1ccc(O)cc1O`, the result was inactive.

Take `CN(C)c1ccc(Cc2ccc(N(C)C)cc2)cc1`: the AC50 is 89 µM (active).

On to `Cc1[nH]cnc1C[C@H]1CCc2c(C)c3ccccc3n2C1=O`, for which the AC50 was 13.2 µM (active).

As to `O=C(O)c1cccc(Oc2ccccc2)c1`, the AC50 is 38.9 µM (active).

As for `CC(C)=CCCC(C)=CC=O`, the outcome was inactive.

As for `O=C(NS(=O)(=O)/C=C/c1ccccc1)c1ccc(F)cc1Cl`, the call was inactive.

The record behind these values is PubChem BioAssay (EPA / NIEHS).
